Results as given in ChEMBL document CHEMBL3988442, “University of Dundee, Small-Polar-MMV Screening Library” (2021).
For some of these results: Potency and affinity values are given separately.

Experiments:
Set-up in all cases: scale not given: direction of the effect not stated beside the values
[1] = target: Protein translocase subunit SecA (Escherichia coli (strain K12)) (UniProt P10408); experiment: Assay to Identify E. coli SecA ATPase Inhibitors; assay type: functional; conditions: 30 µM
[2] = target: T1, Ubiquitin-activating enzyme e1, putative (Leishmania donovani (strain BPK282A1)) (UniProt E9BSI1); experiment: Leishmania donovani Ubiquitin Activating Enzyme (LdE1); assay type: functional; conditions: 30 µM
T1 sequence (whole entry): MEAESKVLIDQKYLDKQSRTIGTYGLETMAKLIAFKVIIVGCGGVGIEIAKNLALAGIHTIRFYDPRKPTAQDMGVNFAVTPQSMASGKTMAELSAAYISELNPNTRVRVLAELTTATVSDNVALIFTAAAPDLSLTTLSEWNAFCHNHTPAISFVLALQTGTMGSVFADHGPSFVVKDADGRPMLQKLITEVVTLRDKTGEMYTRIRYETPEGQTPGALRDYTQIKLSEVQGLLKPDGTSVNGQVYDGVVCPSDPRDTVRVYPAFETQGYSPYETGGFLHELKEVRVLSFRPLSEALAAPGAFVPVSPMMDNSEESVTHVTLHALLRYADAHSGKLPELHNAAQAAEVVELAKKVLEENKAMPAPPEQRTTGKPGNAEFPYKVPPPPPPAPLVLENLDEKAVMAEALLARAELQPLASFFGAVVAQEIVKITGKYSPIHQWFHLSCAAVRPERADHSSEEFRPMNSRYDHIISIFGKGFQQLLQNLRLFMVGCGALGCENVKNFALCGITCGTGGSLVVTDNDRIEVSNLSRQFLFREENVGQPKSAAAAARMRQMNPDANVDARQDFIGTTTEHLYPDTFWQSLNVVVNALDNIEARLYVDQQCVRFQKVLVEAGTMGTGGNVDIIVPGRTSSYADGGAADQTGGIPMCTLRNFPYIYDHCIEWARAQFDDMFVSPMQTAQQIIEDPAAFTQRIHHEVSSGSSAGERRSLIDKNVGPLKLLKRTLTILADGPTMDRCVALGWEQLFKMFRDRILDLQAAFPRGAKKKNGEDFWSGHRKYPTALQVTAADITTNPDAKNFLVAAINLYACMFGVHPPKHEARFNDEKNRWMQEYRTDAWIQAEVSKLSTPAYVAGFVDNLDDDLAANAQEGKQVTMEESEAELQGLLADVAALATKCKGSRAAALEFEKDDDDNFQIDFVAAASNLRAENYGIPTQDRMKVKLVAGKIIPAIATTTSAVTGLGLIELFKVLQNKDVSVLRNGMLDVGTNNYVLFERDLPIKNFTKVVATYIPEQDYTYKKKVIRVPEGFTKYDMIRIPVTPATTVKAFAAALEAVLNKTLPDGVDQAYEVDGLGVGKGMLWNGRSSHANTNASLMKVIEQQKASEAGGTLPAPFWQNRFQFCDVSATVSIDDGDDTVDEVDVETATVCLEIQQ

[3] = target: AMP-activated protein kinase, AMPK (Homo sapiens) (UniProt P54646+O43741+P54619+Q9UGJ0+Q9Y478+Q13131+Q9UGI9); experiment: AMP-dependent Kinase enzyme assay. An in vitro enzyme assay that detects ADP turnover that is directly proportional to AMPK activity. This uses naive AMPK that is activated during the assay with MK-8722; assay type: functional; conditions: 30 µM
[4] = target: Sialic acid-binding Ig-like lectin 9 (Homo sapiens) (UniProt Q9Y336); experiment: Hs-Siglec9 ALPHAscreen SOP 20170721; conditions: 10 µM
Trypanosoma cruzi = experiment: Trypanosoma cruzi phosphomannomutase and mannose-1-phosphate guanylyltransferase assay; assay type: functional; conditions: 10 µM
[5] = target: T2, Arginase-2, mitochondrial (Homo sapiens) (UniProt P78540); experiment: in vitro enzyme assay to detect the production of urea directly proportional to the activity of Arginase II; assay type: functional; conditions: 33.3 µM; further: in the data most compounds retested in dose-response had high values
T2 sequence (whole entry): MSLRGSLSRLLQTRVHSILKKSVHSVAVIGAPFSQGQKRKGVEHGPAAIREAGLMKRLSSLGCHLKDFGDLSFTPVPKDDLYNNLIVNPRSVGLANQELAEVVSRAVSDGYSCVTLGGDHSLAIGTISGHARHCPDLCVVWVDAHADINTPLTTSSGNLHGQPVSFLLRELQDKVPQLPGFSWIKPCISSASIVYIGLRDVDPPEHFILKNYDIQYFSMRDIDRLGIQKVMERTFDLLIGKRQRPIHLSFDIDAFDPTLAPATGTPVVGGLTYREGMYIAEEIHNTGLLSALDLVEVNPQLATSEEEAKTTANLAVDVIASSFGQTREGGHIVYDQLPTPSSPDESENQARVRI

[6] = target: T3, Proteasome subunit beta (Trypanosoma cruzi) (UniProt O96673); experiment: Trypanosoma cruzi proteasome chymotrypsin-like activity (TcProtChymo) assay.; further: in the data most compounds retested in dose-response had high values; assay type: functional; conditions: 9.37 µM
T3 sequence (whole entry): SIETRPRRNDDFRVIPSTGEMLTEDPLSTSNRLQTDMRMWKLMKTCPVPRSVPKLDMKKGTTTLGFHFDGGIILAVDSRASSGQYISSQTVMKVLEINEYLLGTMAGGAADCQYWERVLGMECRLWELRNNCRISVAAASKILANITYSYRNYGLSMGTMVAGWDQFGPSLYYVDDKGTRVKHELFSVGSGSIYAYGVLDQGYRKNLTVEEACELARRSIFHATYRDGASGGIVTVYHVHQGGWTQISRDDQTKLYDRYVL

Homo sapiens = species on record: Homo sapiens; experiment: To identify inhibition of the IFN signalling (Jak-Stat) pathway via expression of an eGFP reporter gene under the control of an IFN-stimulated response element (ISRE) containing MxA promoter.; assay type: functional; conditions: 30 µM
[7] = target: T4, Tyrosyl-tRNA synthetase, putative (Trypanosoma cruzi (strain CL Brener)) (UniProt Q4DSP6); experiment: Trypanosoma cruzi tyrosyl tRNA synthetase (TcYRS) _High Tyrosine SOP; assay type: functional; conditions: 30 µM; further: in the data most compounds retested in dose-response had high values
T4 sequence (whole entry): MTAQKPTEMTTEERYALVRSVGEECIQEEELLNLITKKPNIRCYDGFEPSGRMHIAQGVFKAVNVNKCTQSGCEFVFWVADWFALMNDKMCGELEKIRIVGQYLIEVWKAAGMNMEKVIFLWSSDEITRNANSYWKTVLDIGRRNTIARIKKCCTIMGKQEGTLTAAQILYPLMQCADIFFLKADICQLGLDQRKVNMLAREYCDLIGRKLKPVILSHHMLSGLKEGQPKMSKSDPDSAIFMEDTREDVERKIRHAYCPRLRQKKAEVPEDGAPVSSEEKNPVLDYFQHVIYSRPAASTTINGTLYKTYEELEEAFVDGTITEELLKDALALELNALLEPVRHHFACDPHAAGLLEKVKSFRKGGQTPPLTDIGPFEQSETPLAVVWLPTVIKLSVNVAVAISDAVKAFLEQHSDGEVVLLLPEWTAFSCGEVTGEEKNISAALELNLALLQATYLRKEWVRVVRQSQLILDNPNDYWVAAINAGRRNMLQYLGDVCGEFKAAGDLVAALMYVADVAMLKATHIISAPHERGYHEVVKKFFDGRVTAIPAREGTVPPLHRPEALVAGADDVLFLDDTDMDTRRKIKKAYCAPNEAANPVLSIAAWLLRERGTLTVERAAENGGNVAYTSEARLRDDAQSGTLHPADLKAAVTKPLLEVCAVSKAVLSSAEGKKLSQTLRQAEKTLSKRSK

[8] = target: T4, Tyrosyl-tRNA synthetase, putative (Trypanosoma cruzi (strain CL Brener)); experiment: Trypanosoma cruzi tyrosyl tRNA synthetase (TcYRS) SOP; assay type: functional; conditions: 30 µM
[9] = target: Chromo domain-containing protein 1 (Saccharomyces cerevisiae (strain ATCC 204508 / S288c) (Baker's yeast)) (UniProt P32657); experiment: ScCHD-1 Enzyme Inhibition Assay; assay type: functional; conditions: 30 µM; further: in the data most compounds retested in dose-response had high values
Chromo domain-containing protein 1 (Saccharomyces cerevisiae (strain ATCC 204508 / S288c) (Baker's yeast)), sequence (P32657 whole entry, the tested form may be a part): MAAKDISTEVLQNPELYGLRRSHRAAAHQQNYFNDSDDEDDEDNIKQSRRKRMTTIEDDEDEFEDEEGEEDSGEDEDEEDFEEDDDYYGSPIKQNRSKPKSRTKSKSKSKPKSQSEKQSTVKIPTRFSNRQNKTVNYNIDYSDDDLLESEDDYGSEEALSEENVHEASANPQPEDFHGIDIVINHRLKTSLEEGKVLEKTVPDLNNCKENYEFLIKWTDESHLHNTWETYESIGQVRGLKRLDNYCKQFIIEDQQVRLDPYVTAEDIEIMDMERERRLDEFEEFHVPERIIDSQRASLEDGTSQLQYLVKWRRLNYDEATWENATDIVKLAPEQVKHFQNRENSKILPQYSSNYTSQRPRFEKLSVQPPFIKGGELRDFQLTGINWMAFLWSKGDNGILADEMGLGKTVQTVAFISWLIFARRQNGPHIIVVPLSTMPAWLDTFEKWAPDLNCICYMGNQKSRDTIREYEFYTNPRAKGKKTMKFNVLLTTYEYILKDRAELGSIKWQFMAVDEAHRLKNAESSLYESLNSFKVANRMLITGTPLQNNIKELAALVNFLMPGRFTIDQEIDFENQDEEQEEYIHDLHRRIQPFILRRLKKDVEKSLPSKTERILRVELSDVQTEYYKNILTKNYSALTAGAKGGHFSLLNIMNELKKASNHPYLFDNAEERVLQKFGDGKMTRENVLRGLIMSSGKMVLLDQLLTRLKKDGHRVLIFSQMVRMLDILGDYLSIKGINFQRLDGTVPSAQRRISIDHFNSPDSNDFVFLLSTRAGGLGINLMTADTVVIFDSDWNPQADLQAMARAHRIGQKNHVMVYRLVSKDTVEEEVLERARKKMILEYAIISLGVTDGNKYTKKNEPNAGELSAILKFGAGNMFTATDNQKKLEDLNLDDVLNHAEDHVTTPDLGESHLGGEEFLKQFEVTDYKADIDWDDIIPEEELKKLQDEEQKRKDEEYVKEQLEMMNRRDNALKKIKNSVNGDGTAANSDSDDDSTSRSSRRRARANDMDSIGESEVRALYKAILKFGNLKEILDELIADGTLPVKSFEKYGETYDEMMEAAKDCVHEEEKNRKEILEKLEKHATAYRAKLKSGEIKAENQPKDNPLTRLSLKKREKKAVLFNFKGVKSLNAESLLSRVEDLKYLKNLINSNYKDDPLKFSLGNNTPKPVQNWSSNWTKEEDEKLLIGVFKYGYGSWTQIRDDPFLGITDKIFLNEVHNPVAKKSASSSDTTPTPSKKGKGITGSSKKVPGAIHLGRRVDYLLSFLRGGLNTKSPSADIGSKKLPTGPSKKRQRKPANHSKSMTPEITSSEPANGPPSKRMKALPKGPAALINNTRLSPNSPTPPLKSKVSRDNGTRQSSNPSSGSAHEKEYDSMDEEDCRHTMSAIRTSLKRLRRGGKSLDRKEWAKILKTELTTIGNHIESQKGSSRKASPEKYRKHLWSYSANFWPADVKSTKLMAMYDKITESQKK

Sialic acid-binding Ig-like lectin 9 (Homo sapiens), sequence (Q9Y336 whole entry): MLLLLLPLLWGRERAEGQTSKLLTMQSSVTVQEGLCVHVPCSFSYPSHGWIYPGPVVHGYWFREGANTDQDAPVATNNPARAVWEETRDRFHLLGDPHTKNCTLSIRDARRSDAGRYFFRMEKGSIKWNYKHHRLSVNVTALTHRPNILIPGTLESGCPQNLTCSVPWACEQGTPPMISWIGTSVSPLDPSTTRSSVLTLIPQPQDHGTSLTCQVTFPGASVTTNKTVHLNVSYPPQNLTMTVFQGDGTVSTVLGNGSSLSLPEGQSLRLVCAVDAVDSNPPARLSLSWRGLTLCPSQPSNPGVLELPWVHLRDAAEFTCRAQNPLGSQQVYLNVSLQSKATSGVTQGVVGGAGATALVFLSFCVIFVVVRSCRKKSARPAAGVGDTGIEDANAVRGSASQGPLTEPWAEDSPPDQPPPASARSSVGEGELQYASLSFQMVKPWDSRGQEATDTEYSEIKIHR
Protein translocase subunit SecA (Escherichia coli (strain K12)), sequence (P10408 whole entry): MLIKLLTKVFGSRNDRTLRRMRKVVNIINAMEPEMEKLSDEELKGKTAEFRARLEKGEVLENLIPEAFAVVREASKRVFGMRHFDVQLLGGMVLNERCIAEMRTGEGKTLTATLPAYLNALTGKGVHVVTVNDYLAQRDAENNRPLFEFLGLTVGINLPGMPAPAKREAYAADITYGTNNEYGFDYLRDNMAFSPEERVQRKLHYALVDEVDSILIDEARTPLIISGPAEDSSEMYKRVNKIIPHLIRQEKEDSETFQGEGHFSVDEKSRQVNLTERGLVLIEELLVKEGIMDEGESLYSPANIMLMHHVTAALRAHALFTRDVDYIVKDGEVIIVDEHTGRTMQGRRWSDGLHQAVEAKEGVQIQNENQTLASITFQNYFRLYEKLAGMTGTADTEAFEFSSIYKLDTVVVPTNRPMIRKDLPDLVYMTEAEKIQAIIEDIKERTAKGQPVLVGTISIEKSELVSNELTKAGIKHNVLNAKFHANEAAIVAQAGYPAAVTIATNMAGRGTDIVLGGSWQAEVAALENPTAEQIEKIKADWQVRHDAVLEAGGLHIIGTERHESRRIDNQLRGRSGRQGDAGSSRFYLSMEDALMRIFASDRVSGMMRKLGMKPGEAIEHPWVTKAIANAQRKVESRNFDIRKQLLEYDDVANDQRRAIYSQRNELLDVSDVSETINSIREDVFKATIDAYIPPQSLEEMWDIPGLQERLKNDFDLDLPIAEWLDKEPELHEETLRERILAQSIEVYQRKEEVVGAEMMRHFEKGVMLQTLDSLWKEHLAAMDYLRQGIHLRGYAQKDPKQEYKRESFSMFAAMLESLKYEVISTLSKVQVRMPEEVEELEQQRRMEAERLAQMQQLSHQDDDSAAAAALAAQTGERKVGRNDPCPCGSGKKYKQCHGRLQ

Row | Structure (SMILES) | Percent Effect [1] [%] | Percent Effect [2] [%] | Percent Effect [3] [%] | Percent Effect [4] [%] | Percent Effect (Trypanosoma cruzi) [%] | Percent Effect [5] [%] | Percent Effect [6] [%] | Percent Effect (Homo sapiens) [%] | Percent Effect [7] [%] | Percent Effect [8] [%] | Percent Effect [9] [%]
1 | COC(=O)CCC(=O)N1CCc2[nH]nc(-c3ccc(F)c(F)c3)c2C1 | -3.6 | 0 | 8.72 | -7.28 | -3.81 | 1.24 | -3.35 | 9.05 | 2.15 | 8.64 | -0.244
2 | CCn1cnnc1C1CCN(C(=O)c2ccc3cc[nH]c3c2)CC1 | -5.68 | 7.89 | 11.4 | 8.5 | -3.21 | 3.55 | 11 | -5.37 | -2.13 | 7.79 | -4.05
3 | Cc1cccc(C)c1OCCC(=O)N1CCC(c2nncn2C)CC1 | -6.09 | 23.4 | 3.3 | 8.75 | 6.74 | -2.49 | 6.76 | 4.85 | 6.8 | 21.9 | -8.79
4 | CC1CCN(CCNC(=O)c2cncnc2C(C)C)CC1 | 0.314 | 4.17 | -2.65 | -7.34 | -5.34 | 2.21 | 11.1 | 0.616 | 1.05 | 5.13 | -2.34
5 | Cc1nccc(-c2cccc(NCC(=O)N3CCc4sccc4C3)c2)n1 | -1.56 | 2.63 | 49.8 | -3.82 | 4.76 | -1.8 | 6.68 | -23.6 | 11.3 | 30.9 | -8.23
6 | O=C(NCc1ccco1)C1CCCN1Cc1nc(-c2ccco2)no1 (stereo unspecified) | -0.649 | 13.5 | 0.501 | -7.57 | -4.18 | 4.99 | 7.9 | 10.9 | 7.92 | 15.8 | -0.371
7 | Cc1cc(C)nc(Nc2cc(C3CCCN(C)C3)nc(C)n2)n1 (stereo unspecified) | -3.56 | 9.46 | -3.72 | 6.27 | 1.19 | -1.62 | 9.2 | 1.68 | 4.3 | 11.7 | -18.4
8 | O=C(CN1CCOC(Cn2cccn2)C1)Nc1nncs1 (stereo unspecified) | -7.55 | 10.4 | -7.65 | -17.4 | 10.3 | -4 | 11.2 | 13.3 | 9.52 | 18.8 | -22.6
9 | CCNC(=O)N1CCN(Cc2nc3ccccc3[nH]2)[C@@H]2CS(=O)(=O)C[C@@H]21 | -3.35 | 5.41 | -2.19 | -3.56 | -4.2 | 2.23 | 15.2 | 1.54 | 4.3 | 11.1 | -3.76
10 | CN(Cc1ccc(Cl)c(Cl)c1)C(=O)CNC(N)=O | -3.49 | 10.5 | 9.37 | -5.68 | 3.6 | -13 | 17.4 | 2.07 | 4.25 | 15.6 | -1.83
11 | Cn1cc(C(=O)N2CC[C@@H]3[C@@H]2CCN3Cc2cccc(F)c2)cn1 | -5 | 8.11 | 1.6 | -0.0749 | 0.88 | 4.14 | 9.96 | -2.6 | 0 | 10.3 | 1.12
